Drawing on PubChem BioAssay (Tox21), this text covers Potency and outcome for eight compounds.

Inconclusive results are not listed. Unmarked numbers belong to inactive results. Active and inactive are the calls of the source. Unless noted, calls come from the whole dose curve; as a rule, active = well fitted curve in the direction sought with a large enough effect in the repeat runs; inconclusive = weak or mixed curves; inactive = no such curve, though single readings can be large; an effect the other way counts as inactive or inconclusive.

Test [1] deals with Retinoic acid receptor RXR-alpha (Homo sapiens) (UniProt P19793). Kind of test: qHTS assay to identify small molecule agonists of the RXR signaling pathway (AID 1159527; calls by dose curve; note: nearly all actives have a fitted effect of over 35% in size). An outline of the steps: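 Beta-lactamase reporter assay, agonist format. Engineered HEK 293T line, charcoal-stripped FBS at 2%, overnight (16 hr) exposure, fluorescence at 460 and 530 nm after 405 nm excitation.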
Retinoic acid receptor RXR-alpha (Homo sapiens), sequence (P19793 whole entry, looked up): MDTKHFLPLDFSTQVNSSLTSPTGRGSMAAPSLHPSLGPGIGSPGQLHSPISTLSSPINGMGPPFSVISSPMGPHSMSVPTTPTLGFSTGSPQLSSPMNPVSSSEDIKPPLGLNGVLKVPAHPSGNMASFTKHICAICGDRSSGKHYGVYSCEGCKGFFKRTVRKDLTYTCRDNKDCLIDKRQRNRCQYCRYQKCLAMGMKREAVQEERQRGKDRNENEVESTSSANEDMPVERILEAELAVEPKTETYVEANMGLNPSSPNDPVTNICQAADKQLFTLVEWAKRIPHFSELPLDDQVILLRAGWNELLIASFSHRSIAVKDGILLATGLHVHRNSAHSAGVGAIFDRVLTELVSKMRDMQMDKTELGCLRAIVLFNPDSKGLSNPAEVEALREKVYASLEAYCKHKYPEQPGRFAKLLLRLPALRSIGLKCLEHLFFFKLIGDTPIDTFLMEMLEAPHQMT

The nature of test [2]: qHTS assay to identify small molecule agonists of the RXR signaling pathway - cell viability counter screen (AID 1159529).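 Note: HEK 293T cells carrying an RXR-alpha UAS beta-lactamase reporter; series mostly up to about 77 µM; nearly all actives have a fitted effect of over 50% in size.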 An outline of the steps: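 Same-well viability check after the LiveBLAzer FRET read: CellTiter-Glo added, luminescence measured after 30 min at room temperature. Reporter HEK 293T cells had been treated with compounds for 16 hr following a 5 hr preincubation.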

Test [3] in a line: qHTS assay to identify small molecule antagonists of the retinoid acid receptor (RAR) signaling pathway - cell viability counter screen (AID 1159551). Note: nearly all actives have a fitted effect of over 35% in size. In short, it runs like this: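 Measured by luminescent ATP detection, viability reflects C3RL4 cells treated 6 h at 37 C with test chemicals in the presence of 1 uM (final) retinol.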
Test [4] in a line: qHTS assay to identify small molecule agonists of the retinoic acid receptor (RAR) signaling pathway (AID 1159553). An outline of the steps:
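6 hr compound exposure (DMSO vehicle) of overnight-plated C3RL4 RARE-luc cells at 37 C; luminescence quantified after 30 min RT with luciferase reagent.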

Test [5] can be described thus: qHTS assay to identify small molecule antagonists of the estrogen related receptor (ERR) signaling pathway from Tox21 library - cell viability counter screen (AID 1224834). Note: nearly all actives have a fitted effect of over 30% in size. In short, it runs like this: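 Seeded ERR cells were rested 6 h at 37 C/5% CO2 before compounds, positive and negative controls or DMSO were added. Incubation continued for 17.5 h, and viability was then quantified by CellTiter-Fluor fluorescence.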

In test [6] the target is Luciferin 4-monooxygenase (Photinus pyralis) (UniProt P08659). Put plainly: qHTS assay to identify small molecule inhibitors of firefly luciferase (AID 1224835). Note: series mostly up to about 120 µM; nearly all actives have a fitted effect of over 25% in size. An outline of the steps:
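Biochemical qHTS: compounds run as interplate titrations against purified firefly enzyme, with D-luciferin and ATP each at its KM concentration. Light output recorded by CCD imaging.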

Test [7] is described as follows: qHTS assay to identify small molecule agonists of the constitutive androstane receptor (CAR) signaling pathway - cell viability counter screen (AID 1224836). Note: series mostly up to about 92 µM; nearly all actives have a fitted effect of over 45% in size. In short, it runs like this:
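Compound titrations (15 concentrations) went onto HepG2-CYP2B6-hCAR cells 4 h after seeding, alongside PK11195 at a final 0.75 uM; a 23 h, 37 C/5% CO2 incubation preceded CellTiter-Fluor viability measurement.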

Test [8] addresses Nuclear receptor subfamily 1 group I member 3 (Homo sapiens) (UniProt Q14994). Kind of test: qHTS assay to identify small molecule antagonists of the constitutive androstane receptor (CAR) signaling pathway (AID 1224838).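 Note: HepG2 cells stably expressing hCAR with CYP2B6 luciferase reporter stimulated by CITCO; nearly all actives have a fitted effect of over 40% in size.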 Note: potency is the fitted concentration of half-maximal effect. An outline of the steps: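 Human hepatoma HepG2 cells expressing hCAR and a CYP2B6 promoter (2.2 kb) luciferase construct; compound titration (15 points) with 50 nM CITCO final, 24 h at 37 C/5% CO2; luminescence via ONE-Glo after 30 min at room temperature.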

For test [9] the target is unchanged. Put plainly: qHTS assay to identify small molecule agonists of the constitutive androstane receptor (CAR) signaling pathway (AID 1224839).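 Note: HepG2 cells stably carrying human CAR and a CYP2B6 luciferase reporter; series mostly up to about 92 µM; nearly all actives have a fitted effect of over 15% in size.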 An outline of the steps:
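In this screen, CAR-driven CYP2B6 promoter activity is measured by luminescence in HepG2-CYP2B6-hCAR cells after 24 h with test compounds and 0.75 uM PK11195 (final concentration).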

A short description of test [10]: qHTS assay to identify small molecule antagonists of the estrogen related receptor signaling pathway with the pleiotropic PPARgamma coactivator (PGC) from Tox21 10K library - cell viability counter screen (AID 1224840; active = well fitted cell-killing curve with a large enough effect in the repeat runs, not every such curve was filed as active; note: nearly all actives have a fitted effect of over 40% in size). In short, it runs like this: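 Seeded PGC/ERR cells (2,000/well, 6 h, 37 C/5% CO2) get compound by pin tool; 17.5 h incubation at 37 C; CellTiter-Fluor added, 30 min, fluorescence measured.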

Test [11] concerns the target Thyrotropin receptor (Homo sapiens) (UniProt P16473). Put plainly: qHTS assay to identify small molecule agonists of the thyroid stimulating hormone receptor (TSHR) signaling pathway (AID 1224843; calls by dose curve; note: nearly all actives have a fitted effect of over 45% in size). An outline of the steps:
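HEK293/TSHR, 800 cells/well; cpd 30 min RT; add cAMP-d2 + anti-cAMP-cryptate, 1 h RT; fluorescence read on plate reader. 15-pt titration, n=3.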

A short description of test [12]: qHTS assay to identify small molecule agonists of the hypoxia (HIF-1) signaling pathway - cell viability counter screen (AID 1224844; calls by dose curve; note: nearly all actives have a fitted effect of over 50% in size). In short, it runs like this:
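HRE-bla ME-180; 0.5% dFBS; cpd 17 h, 37C, 5% CO2; CellTiter-Glo lum., 30 min RT, post-FRET read, same wells.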

Test [13] is described as follows: qHTS assay to identify small molecule agonists of H2AX (AID 1224845; active = well fitted activation curve with a large enough effect in the signal ratio in the repeat runs, not every such curve was filed as active; the % refers to the signal ratio). In short, it runs like this: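 Wild-type CHO-K1 cells, plated overnight, exposed 3hr at 37C to 15 concentrations (0.76% DMSO final). Lysed, then HTRF anti-pH2AX (S139) cryptate and anti-H2AX-d2 antibodies, 24 hr room temperature; 665/620 nm emission read.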
A short description of test [14]: qHTS assay to identify small molecule agonists of the hypoxia (HIF-1) signaling pathway (AID 1224846; active = well fitted activation curve with a large enough effect in the signal ratio in the repeat runs, not every such curve was filed as active; the % refers to the signal ratio). An outline of the steps: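 Reporter induction in HRE-bla ME-180 cells is taken as agonism: cells sit 5 hrs after plating, receive compounds or DMSO only, incubate 17 hrs at 37C under 5% CO2, and are loaded with CCF4-AM for beta-lactamase FRET measurement.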
Test [15] is described as follows: qHTS assay to identify small molecule agonists of H2AX - cell viability counter screen (AID 1224847; calls by dose curve; note: top concentration of the series differs between compounds; nearly all actives have a fitted effect of over 30% in size). An outline of the steps: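 Read-out: CellTiter-Glo luminescence, 30 min RT. Cells: wild-type CHO-K1, 1000/well, 10% FBS, plated overnight at 37C. Treatment: 15 concentrations, 3 hr, 37C, 0.76% DMSO.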
Test [16] is described as follows: qHTS assay to identify small molecule antagonists of the retinoic acid receptor (RAR) signaling pathway (AID 1159552; note: nearly all actives have a fitted effect of over 50% in size). In short, it runs like this:
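Readout: luciferase luminescence, 30 min post-reagent at RT. Setup: C3RL4 RARE reporter cells, compounds plus retinol 1 uM final, 6 hr incubation at 37 C and 5% CO2.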

The nature of test [17]: qHTS assay to identify small molecule antagonists of the constitutive androstane receptor (CAR) signaling pathway - cell viability counter screen (AID 1224837). Note: series mostly up to about 92 µM; nearly all actives have a fitted effect of over 45% in size. In short, it runs like this: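 To flag cytotoxic false antagonists, HepG2 hCAR/CYP2B6-2.2kb cells were treated 23 hr with 15-concentration compound series and 50 nM CITCO at 37 C/5% CO2; CellTiter-Fluor fluorescence was the measured end point.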

Test [18] can be described thus: qHTS assay to identify small molecule antagonists of the estrogen related receptor signaling pathway with the pleiotropic PPARgamma coactivator (PGC) from Tox21 10K library (AID 1224841; call rule not given here; note: series mostly up to about 92 µM; actives are mostly falling curves and most rising ones were filed inactive; nearly all actives have a fitted effect of over 50% in size). An outline of the steps: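 Test chemicals dissolved in DMSO were applied to pre-incubated (6 h) PGC/ERR cells at 2,000 cells/well for an 18 h, 37 C treatment; reporter luminescence was then read using One-Glo.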

A short description of test [19]: qHTS assay to identify small molecule antagonists of the estrogen related receptor (ERR) signaling pathway from Tox21 library (AID 1224848). Note: nearly all actives have a fitted effect of over 50% in size. An outline of the steps:
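Compounds dissolved in DMSO are pin-transferred onto ERR reporter cells (2,000 per well) that have settled for 6 h at 37 C. Plates then incubate 18 h at 37 C before ONE-Glo luciferase reagent and a luminescence read 30 min later.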

Luciferin 4-monooxygenase (Photinus pyralis), sequence (P08659 whole entry, looked up): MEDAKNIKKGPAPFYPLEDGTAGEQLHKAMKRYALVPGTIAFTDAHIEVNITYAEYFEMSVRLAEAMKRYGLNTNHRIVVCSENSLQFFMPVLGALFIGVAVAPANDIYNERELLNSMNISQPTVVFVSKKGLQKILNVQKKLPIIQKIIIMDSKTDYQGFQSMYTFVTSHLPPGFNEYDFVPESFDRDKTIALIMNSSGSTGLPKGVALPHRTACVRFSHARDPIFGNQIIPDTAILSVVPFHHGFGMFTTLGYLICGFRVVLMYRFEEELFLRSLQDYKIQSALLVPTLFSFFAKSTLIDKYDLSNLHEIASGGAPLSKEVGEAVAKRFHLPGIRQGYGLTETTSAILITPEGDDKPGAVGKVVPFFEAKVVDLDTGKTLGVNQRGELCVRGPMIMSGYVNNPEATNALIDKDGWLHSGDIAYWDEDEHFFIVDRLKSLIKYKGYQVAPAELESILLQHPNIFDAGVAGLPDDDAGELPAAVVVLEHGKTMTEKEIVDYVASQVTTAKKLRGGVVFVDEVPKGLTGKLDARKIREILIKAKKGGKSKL
Nuclear receptor subfamily 1 group I member 3 (Homo sapiens), sequence (Q14994 whole entry, looked up): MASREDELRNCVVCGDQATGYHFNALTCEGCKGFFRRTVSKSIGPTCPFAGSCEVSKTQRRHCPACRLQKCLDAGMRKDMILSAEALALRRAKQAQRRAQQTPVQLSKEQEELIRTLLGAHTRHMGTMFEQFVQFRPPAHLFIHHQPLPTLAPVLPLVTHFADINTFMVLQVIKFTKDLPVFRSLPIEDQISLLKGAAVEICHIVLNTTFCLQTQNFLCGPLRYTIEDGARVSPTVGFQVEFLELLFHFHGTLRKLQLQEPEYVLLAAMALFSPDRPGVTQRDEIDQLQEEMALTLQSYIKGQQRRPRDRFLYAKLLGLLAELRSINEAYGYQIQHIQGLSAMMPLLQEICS
Thyrotropin receptor (Homo sapiens), sequence (P16473 whole entry, looked up): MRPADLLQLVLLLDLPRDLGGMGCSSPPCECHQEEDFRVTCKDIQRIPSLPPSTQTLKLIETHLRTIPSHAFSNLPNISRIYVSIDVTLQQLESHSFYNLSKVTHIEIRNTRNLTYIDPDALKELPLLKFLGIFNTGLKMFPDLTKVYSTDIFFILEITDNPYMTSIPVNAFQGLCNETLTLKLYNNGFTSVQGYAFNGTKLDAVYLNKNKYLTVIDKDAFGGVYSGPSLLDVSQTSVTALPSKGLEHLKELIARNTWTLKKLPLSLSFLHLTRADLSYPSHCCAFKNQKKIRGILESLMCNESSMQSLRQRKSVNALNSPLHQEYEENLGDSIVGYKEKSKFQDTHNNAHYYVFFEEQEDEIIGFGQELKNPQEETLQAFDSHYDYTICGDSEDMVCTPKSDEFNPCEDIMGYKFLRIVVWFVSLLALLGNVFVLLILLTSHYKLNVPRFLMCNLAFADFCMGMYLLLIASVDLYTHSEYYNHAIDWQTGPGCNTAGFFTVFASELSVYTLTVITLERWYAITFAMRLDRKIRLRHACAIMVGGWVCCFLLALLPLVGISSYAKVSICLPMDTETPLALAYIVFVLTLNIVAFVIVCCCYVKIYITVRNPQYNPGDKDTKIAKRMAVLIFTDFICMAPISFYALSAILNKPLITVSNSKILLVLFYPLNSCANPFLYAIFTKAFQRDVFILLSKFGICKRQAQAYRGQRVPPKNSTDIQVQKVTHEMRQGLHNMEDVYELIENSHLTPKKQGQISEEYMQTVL

On to `CCCCOCCOC(=O)COc1ccc(Cl)cc1Cl`, for which the Potency result in [1], in test [4], in test [6], in test [8] and in test [9] was “inactive” each time. For the same compound, the compound was classed as inactive in test [2], in [3], in test [5], in test [7], in test [10] and in test [11]. In addition, the compound was called inactive in test [12], in [13], in test [14] and in test [15].
`CCCCC1CCC(O)CC1` (stereo not given): the Potency result in test [1], in test [6] and in test [9] was “inactive” in each case. Also, the result in test [2], in [3], in [16], in [7], in test [17] and in test [10] was inactive. Moreover, the compound was called inactive in test [12], in test [13], in [14] and in test [15].
`C=C(C)[C@@H]1CC=C(C)C(=O)C1`: the Potency entry in test [1] and in test [6] was “inactive” each time. The outcome in test [2], in test [3], in test [5], in [7], in test [17] and in test [10] was inactive. In addition, the compound was called inactive in [11], in test [12], in test [13], in test [14] and in [15].
With `CCCC(CC)c1ccccc1` (stereo not given), the Potency result in test [1], in test [6], in [8] and in [9] was “inactive” in each case. For the same compound, the result in [2], in test [3], in test [5], in test [7], in test [17] and in test [10] was inactive. Further, the compound was called inactive in [11], in [12], in test [13], in [14] and in test [15].
As to `Cc1ncc([N+](=O)[O-])n1CC(C)O` (stereo not given), the Potency result in [1], in test [4] and in test [8] was “inactive” each time. In addition, the compound was called inactive in test [2], in test [3], in test [5], in [7], in test [10] and in [12]. Also, the call in test [13], in test [14] and in test [15] was inactive.
As for `CC(C)OC(=O)OCOP(=O)(CO[C@H](C)Cn1cnc2c(N)ncnc21)OCOC(=O)OC(C)C`, the Potency result in test [1], in [4] and in test [6] was “inactive” throughout. For the same compound, the outcome in test [2], in test [3], in test [5], in test [7], in test [17] and in test [10] was inactive. For the same compound, the compound was classed as inactive in test [11], in [14] and in test [15]. The Potency in [8] was 2370 nM (active).
Regarding `COc1cc2c(cc1OC)C(=O)C(CC1CCN(Cc3ccccc3)CC1)C2` (stereo not given), the Potency result in test [1], in test [4], in test [6], in test [8] and in test [19] was “inactive” in each case. In addition, the outcome in [2], in [3], in test [5], in [7], in [17] and in test [10] was inactive. Further, the result in test [18], in test [11], in test [12], in test [13], in [14] and in test [15] was inactive.
`C=C(C)C1CC=C(C)C(=O)C1` (stereo not given): the Potency result in test [1] and in test [6] was “inactive” in each case. The call in test [2], in test [3], in test [5], in [7], in test [17] and in test [10] was inactive. Further, the outcome in test [11], in test [13], in test [14] and in test [15] was inactive.
